For some assays here: Results with a measured potency or affinity are listed apart.
Columns and labels:
Design in all cases: scale not given: direction of the effect not stated beside the values
[1] = target: Protein translocase subunit SecA (Escherichia coli (strain K12)) (UniProt P10408); experiment: Assay to Identify E. coli SecA ATPase Inhibitors; type: functional; conditions: 30 µM
[2] = target: T1, Ubiquitin-activating enzyme e1, putative (Leishmania donovani (strain BPK282A1)) (UniProt E9BSI1); experiment: Leishmania donovani Ubiquitin Activating Enzyme (LdE1); type: functional; conditions: 30 µM
T1 sequence (whole entry): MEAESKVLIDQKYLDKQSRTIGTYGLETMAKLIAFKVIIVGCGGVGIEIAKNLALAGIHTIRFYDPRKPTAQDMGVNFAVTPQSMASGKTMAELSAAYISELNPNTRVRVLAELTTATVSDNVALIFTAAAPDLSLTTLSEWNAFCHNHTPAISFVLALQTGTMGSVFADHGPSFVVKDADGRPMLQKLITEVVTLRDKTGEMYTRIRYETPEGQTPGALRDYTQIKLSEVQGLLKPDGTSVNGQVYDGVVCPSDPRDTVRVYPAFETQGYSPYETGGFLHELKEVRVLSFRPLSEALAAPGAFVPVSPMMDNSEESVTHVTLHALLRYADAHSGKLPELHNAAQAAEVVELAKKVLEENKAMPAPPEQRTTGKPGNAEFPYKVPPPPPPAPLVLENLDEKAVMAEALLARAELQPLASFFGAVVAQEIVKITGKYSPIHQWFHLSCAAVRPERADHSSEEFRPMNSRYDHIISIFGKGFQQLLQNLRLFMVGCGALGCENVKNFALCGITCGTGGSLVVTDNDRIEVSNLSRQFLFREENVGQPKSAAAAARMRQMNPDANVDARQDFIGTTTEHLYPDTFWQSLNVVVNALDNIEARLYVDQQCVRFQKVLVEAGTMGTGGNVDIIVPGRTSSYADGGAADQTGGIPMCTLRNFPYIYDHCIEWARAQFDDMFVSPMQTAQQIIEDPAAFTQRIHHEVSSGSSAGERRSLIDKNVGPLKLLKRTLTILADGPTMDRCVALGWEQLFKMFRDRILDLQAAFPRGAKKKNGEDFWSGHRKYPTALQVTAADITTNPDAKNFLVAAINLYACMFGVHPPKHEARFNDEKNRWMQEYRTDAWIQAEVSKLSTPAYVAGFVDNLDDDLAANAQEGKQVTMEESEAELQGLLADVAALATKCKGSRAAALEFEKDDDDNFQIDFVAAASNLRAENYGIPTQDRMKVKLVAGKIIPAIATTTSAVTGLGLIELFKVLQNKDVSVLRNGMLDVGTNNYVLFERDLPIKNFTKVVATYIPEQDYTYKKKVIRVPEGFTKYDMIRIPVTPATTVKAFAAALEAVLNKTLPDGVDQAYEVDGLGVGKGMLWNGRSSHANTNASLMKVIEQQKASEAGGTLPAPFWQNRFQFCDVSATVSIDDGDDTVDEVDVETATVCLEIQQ

[3] = target: AMP-activated protein kinase, AMPK (Homo sapiens) (UniProt P54646+O43741+P54619+Q9UGJ0+Q9Y478+Q13131+Q9UGI9); experiment: AMP-dependent Kinase enzyme assay. An in vitro enzyme assay that detects ADP turnover that is directly proportional to AMPK activity. This uses naive AMPK that is activated during the assay with MK-8722; type: functional; conditions: 30 µM
[4] = target: Sialic acid-binding Ig-like lectin 9 (Homo sapiens) (UniProt Q9Y336); experiment: Hs-Siglec9 ALPHAscreen SOP 20170721; conditions: 10 µM
Chain of Sialic acid-binding Ig-like lectin 9 (Homo sapiens) (Q9Y336 whole entry): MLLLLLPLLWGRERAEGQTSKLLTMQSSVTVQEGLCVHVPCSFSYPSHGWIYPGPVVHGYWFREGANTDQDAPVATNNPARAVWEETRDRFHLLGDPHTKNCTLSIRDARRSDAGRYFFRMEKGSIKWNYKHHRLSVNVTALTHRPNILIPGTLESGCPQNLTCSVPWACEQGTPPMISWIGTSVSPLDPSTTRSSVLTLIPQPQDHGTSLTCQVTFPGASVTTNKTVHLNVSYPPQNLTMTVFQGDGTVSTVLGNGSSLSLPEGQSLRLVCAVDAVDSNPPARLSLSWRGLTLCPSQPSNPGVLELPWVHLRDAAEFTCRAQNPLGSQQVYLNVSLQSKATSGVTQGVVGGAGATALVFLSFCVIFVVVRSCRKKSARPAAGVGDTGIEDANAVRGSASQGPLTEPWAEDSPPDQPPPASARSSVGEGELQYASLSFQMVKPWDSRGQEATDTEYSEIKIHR

Trypanosoma cruzi = experiment: Trypanosoma cruzi phosphomannomutase and mannose-1-phosphate guanylyltransferase assay; type: functional; conditions: 10 µM
[5] = target: T2, Arginase-2, mitochondrial (Homo sapiens) (UniProt P78540); experiment: in vitro enzyme assay to detect the production of urea directly proportional to the activity of Arginase II; type: functional; conditions: 33.3 µM; note: in the data most compounds retested in dose-response had high values
T2 sequence (whole entry): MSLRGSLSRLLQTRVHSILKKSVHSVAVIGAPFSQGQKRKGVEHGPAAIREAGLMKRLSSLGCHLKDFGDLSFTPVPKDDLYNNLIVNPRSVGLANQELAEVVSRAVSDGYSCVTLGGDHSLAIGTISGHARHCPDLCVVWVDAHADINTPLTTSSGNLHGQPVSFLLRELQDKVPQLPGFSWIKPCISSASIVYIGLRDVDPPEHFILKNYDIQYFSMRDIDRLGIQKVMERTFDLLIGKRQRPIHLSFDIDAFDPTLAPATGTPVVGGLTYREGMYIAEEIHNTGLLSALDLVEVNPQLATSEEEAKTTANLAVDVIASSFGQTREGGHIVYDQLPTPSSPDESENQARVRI

[6] = target: T3, Proteasome subunit beta (Trypanosoma cruzi) (UniProt O96673); experiment: Trypanosoma cruzi proteasome chymotrypsin-like activity (TcProtChymo) assay.; note: in the data most compounds retested in dose-response had high values; type: functional; conditions: 9.37 µM
T3 sequence (whole entry): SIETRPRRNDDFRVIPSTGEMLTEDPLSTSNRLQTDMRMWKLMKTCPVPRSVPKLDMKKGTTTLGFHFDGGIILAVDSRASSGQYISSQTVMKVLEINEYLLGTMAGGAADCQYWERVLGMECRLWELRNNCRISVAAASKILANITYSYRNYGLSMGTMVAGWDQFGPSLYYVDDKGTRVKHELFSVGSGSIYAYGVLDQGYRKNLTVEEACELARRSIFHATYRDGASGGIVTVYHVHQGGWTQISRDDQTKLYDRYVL

Homo sapiens = species: Homo sapiens; experiment: To identify inhibition of the IFN signalling (Jak-Stat) pathway via expression of an eGFP reporter gene under the control of an IFN-stimulated response element (ISRE) containing MxA promoter.; type: functional; conditions: 30 µM
[7] = target: T4, Tyrosyl-tRNA synthetase, putative (Trypanosoma cruzi (strain CL Brener)) (UniProt Q4DSP6); experiment: Trypanosoma cruzi tyrosyl tRNA synthetase (TcYRS) _High Tyrosine SOP; type: functional; conditions: 30 µM; note: in the data most compounds retested in dose-response had high values
T4 sequence (whole entry): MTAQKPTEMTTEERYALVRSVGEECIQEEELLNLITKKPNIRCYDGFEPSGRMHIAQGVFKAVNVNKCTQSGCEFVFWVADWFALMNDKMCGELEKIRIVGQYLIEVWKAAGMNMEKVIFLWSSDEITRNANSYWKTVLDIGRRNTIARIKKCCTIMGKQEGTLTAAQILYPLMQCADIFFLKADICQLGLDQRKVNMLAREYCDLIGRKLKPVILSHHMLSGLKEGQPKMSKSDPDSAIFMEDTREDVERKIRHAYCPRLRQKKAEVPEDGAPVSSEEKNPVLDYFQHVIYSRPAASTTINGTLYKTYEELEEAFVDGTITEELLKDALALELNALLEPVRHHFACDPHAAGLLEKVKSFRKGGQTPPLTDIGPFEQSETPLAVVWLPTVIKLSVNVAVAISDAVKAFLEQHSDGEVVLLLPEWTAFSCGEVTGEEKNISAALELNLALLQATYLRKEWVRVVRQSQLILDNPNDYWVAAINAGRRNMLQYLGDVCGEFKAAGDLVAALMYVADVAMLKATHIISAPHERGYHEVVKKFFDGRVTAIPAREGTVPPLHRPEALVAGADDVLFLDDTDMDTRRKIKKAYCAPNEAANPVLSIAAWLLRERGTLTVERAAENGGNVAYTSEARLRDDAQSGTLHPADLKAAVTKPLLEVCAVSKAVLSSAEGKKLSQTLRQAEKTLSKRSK

[8] = target: T4, Tyrosyl-tRNA synthetase, putative (Trypanosoma cruzi (strain CL Brener)); experiment: Trypanosoma cruzi tyrosyl tRNA synthetase (TcYRS) SOP; type: functional; conditions: 30 µM
[9] = target: Chromo domain-containing protein 1 (Saccharomyces cerevisiae (strain ATCC 204508 / S288c) (Baker's yeast)) (UniProt P32657); experiment: ScCHD-1 Enzyme Inhibition Assay; type: functional; conditions: 30 µM; note: in the data most compounds retested in dose-response had high values
Chain of Chromo domain-containing protein 1 (Saccharomyces cerevisiae (strain ATCC 204508 / S288c) (Baker's yeast)) (P32657 whole entry, the tested form may be a part): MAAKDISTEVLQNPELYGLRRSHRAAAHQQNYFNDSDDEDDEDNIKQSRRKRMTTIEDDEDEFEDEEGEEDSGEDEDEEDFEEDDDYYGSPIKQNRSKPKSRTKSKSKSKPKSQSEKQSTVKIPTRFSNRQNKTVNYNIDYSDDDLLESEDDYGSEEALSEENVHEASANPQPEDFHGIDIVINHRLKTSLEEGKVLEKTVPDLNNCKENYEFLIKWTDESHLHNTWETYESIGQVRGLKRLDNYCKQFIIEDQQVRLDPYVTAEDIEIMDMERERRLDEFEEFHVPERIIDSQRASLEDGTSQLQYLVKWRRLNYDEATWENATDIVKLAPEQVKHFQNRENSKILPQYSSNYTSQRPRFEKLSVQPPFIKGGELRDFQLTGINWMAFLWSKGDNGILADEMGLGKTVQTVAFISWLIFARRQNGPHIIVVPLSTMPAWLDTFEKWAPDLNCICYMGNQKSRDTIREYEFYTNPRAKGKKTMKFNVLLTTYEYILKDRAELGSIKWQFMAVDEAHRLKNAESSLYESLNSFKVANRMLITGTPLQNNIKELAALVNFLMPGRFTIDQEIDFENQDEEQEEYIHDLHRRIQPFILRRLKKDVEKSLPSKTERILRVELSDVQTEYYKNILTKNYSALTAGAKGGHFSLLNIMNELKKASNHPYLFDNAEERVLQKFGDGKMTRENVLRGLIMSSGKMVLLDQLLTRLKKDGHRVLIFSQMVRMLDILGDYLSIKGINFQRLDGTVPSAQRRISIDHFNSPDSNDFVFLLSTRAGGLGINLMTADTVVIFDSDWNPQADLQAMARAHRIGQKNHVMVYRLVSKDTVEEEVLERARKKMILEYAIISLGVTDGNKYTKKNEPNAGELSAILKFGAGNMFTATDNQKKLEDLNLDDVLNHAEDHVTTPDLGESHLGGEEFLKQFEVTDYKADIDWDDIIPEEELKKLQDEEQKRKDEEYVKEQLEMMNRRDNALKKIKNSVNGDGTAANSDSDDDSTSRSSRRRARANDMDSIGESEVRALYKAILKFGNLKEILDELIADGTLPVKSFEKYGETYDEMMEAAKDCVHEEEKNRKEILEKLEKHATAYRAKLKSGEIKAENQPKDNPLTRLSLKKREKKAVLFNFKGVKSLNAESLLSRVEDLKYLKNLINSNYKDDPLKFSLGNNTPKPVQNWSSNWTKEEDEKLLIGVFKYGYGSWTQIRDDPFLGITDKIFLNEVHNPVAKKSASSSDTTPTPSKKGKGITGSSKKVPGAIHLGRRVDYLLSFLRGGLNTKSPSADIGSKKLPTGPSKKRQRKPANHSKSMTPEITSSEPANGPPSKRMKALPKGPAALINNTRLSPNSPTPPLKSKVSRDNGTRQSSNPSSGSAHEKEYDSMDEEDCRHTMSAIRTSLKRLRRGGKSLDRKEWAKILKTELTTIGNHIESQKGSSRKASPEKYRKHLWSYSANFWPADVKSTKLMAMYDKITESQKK

Chain of Protein translocase subunit SecA (Escherichia coli (strain K12)) (P10408 whole entry): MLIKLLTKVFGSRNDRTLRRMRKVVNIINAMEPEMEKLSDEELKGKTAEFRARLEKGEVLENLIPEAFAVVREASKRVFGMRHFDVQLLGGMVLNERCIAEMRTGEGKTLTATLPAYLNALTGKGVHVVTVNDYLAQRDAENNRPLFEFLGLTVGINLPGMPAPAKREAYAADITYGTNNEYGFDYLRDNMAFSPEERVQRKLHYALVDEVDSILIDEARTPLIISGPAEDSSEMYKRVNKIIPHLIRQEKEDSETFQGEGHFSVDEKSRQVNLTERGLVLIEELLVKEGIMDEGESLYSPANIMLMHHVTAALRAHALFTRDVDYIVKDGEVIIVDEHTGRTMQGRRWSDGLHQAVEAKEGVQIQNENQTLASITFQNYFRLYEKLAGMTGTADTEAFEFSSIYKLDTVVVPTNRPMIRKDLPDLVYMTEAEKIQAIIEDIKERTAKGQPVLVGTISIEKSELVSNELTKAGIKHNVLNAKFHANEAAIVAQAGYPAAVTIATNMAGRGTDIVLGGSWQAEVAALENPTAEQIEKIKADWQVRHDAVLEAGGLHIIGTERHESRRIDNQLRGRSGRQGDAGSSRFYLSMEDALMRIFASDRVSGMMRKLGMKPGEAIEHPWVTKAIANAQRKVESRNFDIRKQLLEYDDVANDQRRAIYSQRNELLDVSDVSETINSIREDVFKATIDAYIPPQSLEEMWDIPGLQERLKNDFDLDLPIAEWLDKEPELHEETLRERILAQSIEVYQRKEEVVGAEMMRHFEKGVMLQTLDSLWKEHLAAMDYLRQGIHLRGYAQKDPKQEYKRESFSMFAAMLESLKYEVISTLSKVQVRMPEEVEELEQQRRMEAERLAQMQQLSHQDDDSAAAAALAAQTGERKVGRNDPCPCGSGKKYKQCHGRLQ

SMILES | Percent Effect [1] [%] | Percent Effect [2] [%] | Percent Effect [3] [%] | Percent Effect [4] [%] | Percent Effect (Trypanosoma cruzi) [%] | Percent Effect [5] [%] | Percent Effect [6] [%] | Percent Effect (Homo sapiens) [%] | Percent Effect [7] [%] | Percent Effect [8] [%] | Percent Effect [9] [%]
CC(CN1CCOCC1)NC(=O)NCc1ccc(Cl)s1 (stereo not given) | 0.411 | 10.5 | 7.25 | 0.82 | -2.63 | -2.37 | 15.8 | 5.71 | 8.51 | 20.8 | -3.24
CC(C)c1nn(C)c(N(C)C)c1CNCc1cccc(CN(C)C)c1 | -1.46 | 18.4 | -8.3 | 3.17 | -7.94 | 3.6 | 3.81 | 2.21 | 8.37 | 18.5 | -4.8
Cc1ccoc1C(=O)N1CCOCC2(CCN(c3ncccn3)C2)C1 (stereo not given) | -3.09 | 5.41 | -4.43 | 21.7 | 5.57 | 13.2 | 9.01 | 10.4 | 7.53 | 21 | -6.03
Cc1cccc(C)c1NC(=O)CCNC(=O)c1ccoc1 | -3.75 | 18.2 | 5.22 | -2.96 | 1.27 | 0.21 | 20.3 | 16 | 10.5 | 14.1 | -8.58
CC(=O)N1CCCN(C(=O)CCc2c(C)noc2C)CC1 | -5.5 | 18.4 | -6.52 | -3.87 | 3.95 | 0.766 | 9.52 | 9.31 | 8.33 | 19.5 | -11.2
Cc1nc(C)n(CC2CCCN(CCOc3cccc(C#N)c3)C2)n1 (stereo not given) | 1.74 | 21.6 | 7.7 | 4.91 | -8.4 | 24.9 | 11.2 | 17.4 | 0.493 | -1.24 | -4.16
O=C(N[C@@H]1CN(Cc2cccs2)[C@@H]2CCCO[C@@H]21)C1CC1 | 2.58 | 8 | 2.54 | 23.2 | -7.34 | -53.6 | 13.3 | 1.32 | 2.08 | 20 | -6.29
CCn1c(CN(C)C)nnc1C1CCN(c2ccnc(C)c2)CC1 | -0.496 | 6.94 | -2.58 | -2.36 | -1.85 | 2.65 | 21.1 | -1.07 | 5.26 | 5.13 | -1.27
c1csc(-c2nc(CN3CCOC(Cn4cccn4)C3)co2)c1 (stereo not given) | -4.59 | 18.9 | -12.4 | 19.6 | 6.32 | -8.82 | 9.01 | 16.2 | 7.39 | 23.5 | -11.2
NC(=O)N1CCC2(CC1)CN(c1ccsc1)C(=O)CO2 | -5.13 | 10.7 | 4.87 | 0.623 | -7.68 | -3.96 | -2.38 | 11 | -3.19 | -1.28 | -2.23
